Measurements as given in PubChem BioAssay AID686979 (National Center for Advancing Translational Sciences (NCATS), 2013).
In all, about 420,000 compounds went through this assay and about 50,000 (12%) were called active. Not shown: some 26% with an inconclusive outcome. The sample as a whole holds a higher share of actives than the screen did. Values without a mark were called inactive. Calls follow the shape of the dose curve; as a rule, active = well fitted inhibition curve with a large enough effect; inconclusive = small, poorly fitted or top-dose-only effect; inactive = flat fitted curve, though single readings scatter.

experiment: qHTS for Inhibitors of human tyrosyl-DNA phosphodiesterase 1 (TDP1): qHTS in cells in presence of CPT; details: chicken DT40 Tdp1-/-;hTDP1 cells + 20 nM CPT, ATP luminescence, 48 h; series mostly up to 46.2 µM; activity change, negative = growth inhibition: at the top concentration; also: nearly all actives have a fitted effect of over 55% in size
In short: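 Cell growth measured by CellTiter-Glo luminescence after a minimum 48 h, 37 C compound exposure with 20 nM CPT in Tdp1-knockout DT40 cells stably expressing hTDP1, seeded 400/well; qHTS titration format.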
% is scaled to controls: 0 for no effect and ±100 for the full control effect; potency is read from the fitted curve at half-maximal effect.

Compound	activity change, negative = growth inhibition	Potency
O=S(=O)(Nc1ccccn1)c1cccc(S(=O)(=O)c2ccc(Cl)cc2)c1	2.88%	
Cc1cccc(C)c1NC(=O)CNC(=O)C1CCCC1	-0.199%	
O=[N+]([O-])/C=C/c1ccc2c(ccn2Cc2ccccc2)c1		3.26 µM (active)
COc1ccc(Cn2c(=O)c3oc4ccccc4c3n(CC(=O)Nc3ccc(F)cc3F)c2=O)cc1	-12.6%	
Cn1c(Cc2cccc3ccccc23)nnc1SCC(=O)N1CCN(c2cccc(Cl)c2)CC1		23.1 µM (active)
Cc1cc(NC(=O)COc2ccc([N+](=O)[O-])cc2)no1	1%	
O=C1[C@H]2[C@@H](c3ccc(C(F)(F)F)cc3)N[C@]3(CCCN(Cc4ccc(Br)cc4)C3=O)[C@H]2C(=O)N1Cc1ccccc1	-21.3%	
COc1ccc2[nH]c(C(=O)N3CCN(C)CC3)c(C)c2c1	16.8%	
O=C(CSc1ccccc1F)NC1CCS(=O)(=O)C1 (centres undefined)	-0.0027%	
O=C(NCC(O)c1ccc([N+](=O)[O-])cc1)C1CCCCC1 (centres undefined)	-1.64%	
COc1ccc(S(=O)(=O)Nc2ccc3c(c2)OCO3)cc1Cl	-21.9%	
CCc1cccc(NC(=O)c2cnc(N3CCOCC3)c3ccccc23)c1		20.6 µM (active)
COc1ccc(-n2c(CNC(=O)c3cc(C(F)(F)F)ccc3Cl)nnc2SC)cc1	21.6%	
Cc1ccc(Cn2c(=O)n(CCCC(=O)NCc3ccccc3Cl)c(=O)c3ccccc32)cc1	-13.5%	
Cc1cccc2[nH]c(CN(C)C(=O)C3CCC(=O)N(CCc4ccccc4)C3)nc12 (centres undefined)	-9.24%	
CCOc1cccc(OCCCOc2cccc3cccnc23)c1	-20.9%	
O=c1cc(CCl)nc2scc(-c3ccccc3)n12		14.6 µM (active)
Cc1nc(C(F)(F)F)ccc1C(=O)N1CCC1(C)C(=O)NS(=O)(=O)c1ccccc1 (centres undefined)	-7.92%	
CCCNC(=O)C1CCC(Cn2c(=O)c3sccc3n(Cc3ccccc3F)c2=O)CC1 (centres undefined)		14.6 µM (active)
CC(C)(C)c1cc2cccnc2n1Cc1ccccc1	-20.7%	
COc1ccc(NC(=O)CN(C)C(=O)/C=C/c2cn(Cc3ccccc3)nc2-c2cccnc2)cc1	-17.9%	
CC(C)C(=O)NC(NC(=S)NC1CCS(=O)(=O)C1)C(Cl)(Cl)Cl (centres undefined)	-3.75%	
O=C(CN1CCN(S(=O)(=O)/C=C/c2ccccc2)CC1)Nc1ccc(N2CCOCC2)cc1	4.47%	
CS(=O)(=O)N(CC(=O)NC1CCCC1)Cc1ccc(F)cc1	-5.58%	
Cc1ccc(-c2csc(NC(=O)C3=COCCO3)n2)cc1C		13 µM (active)

Compound	activity change, negative = growth inhibition	Potency
COC(=O)c1ccccc1NC(=O)CSc1ccccn1	2.84%	
COc1ccc(OCC(=O)NNC(=O)C2CCC2)cc1	-23.6%	
Cn1c2ccccc2n2c(=O)c(=O)n(CC(=O)c3ccc(F)cc3)nc12	-14.7%	
CC(C)(C)c1nnc(N/N=C/c2ccc(O)cc2)n(N)c1=O	17.2%	
O=C(N/N=C/c1cccnc1)c1ccc(NC(=O)c2ccc(F)cc2)cc1	8.72%	
Cc1nc2ccc(C(=O)N(C)CC3CCCN(CCc4ccc(Cl)cc4)C3)cc2[nH]1 (centres undefined)	-12.6%	
O=C(NC1CCCCC1)C1c2ccccc2C(=O)N1Cc1ccco1 (centres undefined)	1.87%	
Oc1ccc(-c2cccc(-c3ccc(O)cc3)c2)cc1	-21.4%	
COc1cccc(NC(=S)NC(=O)c2c(Cl)c(C)nn2C)c1	3.79%	
O=C(N/N=C/c1coc2ccccc2c1=O)c1cc2ccccc2o1	-2.89%	
COc1ccc(C2=NN(C(=O)c3ccccc3C(=O)O)C(c3ccccc3O)C2)cc1 (centres undefined)	17%	
COc1ccc(N=Nc2c(-c3ccc(OC)cc3)[nH]oc2=O)cc1	-11.3%	
COc1cccc(C=CC(=O)C=CC=Cc2ccccc2)c1		20.6 µM (active)
COC(=O)C1(C(=O)OC)C/C=C\CN(S(=O)(=O)c2ccccc2[N+](=O)[O-])CCC1	-27.1%	
CCCC(=O)Nc1cc2nn(-c3ccccc3)nc2cc1C	-1.95%	
CCOc1ccc(C2c3[nH]c4ccccc4c3CCN2Cc2cccn2-c2ncccn2)cc1 (centres undefined)		20.6 µM (active)
CSc1nc(O)c(Cc2ccccc2)c(=O)[nH]1	-2.58%	
CC(C)C(OC(=O)c1cccs1)C(=O)NC1CCCCC1 (centres undefined)	-15%	
O=C(C[C@H]1CC[C@H]2[C@@H](COC[C@H](O)CN2C(=O)c2ccccn2)O1)N1CCN(c2ccccc2)CC1	-15.1%	
COc1ccc(CCNC(=O)c2ccc3c(c2)sc2nc(-c4ccc(C)cc4)cn23)cc1OC		6.51 µM (active)
c1ccc2c(c1)C(=NC1CCCCC1)NC2=NC1CCCCC1		18.4 µM (active)
CC(=O)Nc1cccc(OCC(=O)/C=C2\N(C)c3ccccc3C2(C)C)c1		6.51 µM (active)
Cn1c(=O)sc2cc(NS(=O)(=O)c3ccc(C(C)(C)C)cc3)ccc21	-14%	
CC(=O)c1ccc(N2CCN(C(=O)CCNC(=O)Cn3ccc4ccccc4c3=O)CC2)cc1	-22.6%	
